VACV Venus inh = vaccinia inhibition (Venus reporter); Vaccinia virus Venus reporter expression, fluorescence; Potency, µM (titrated, usually from 36.5 µM), usual class: inhibitors; 330,000 compounds, 0.46% hits; AID 720580; calls by dose curve; tested in A549 cells; also: nearly all actives have a fitted effect of over 30% in size
HCV inh = HCV inhibition; Potency, µM (series often up to 41.8 µM), most hits filed as inhibitors; 340,000 compounds, 3.4% hits; Huh7.5.1 HCVcc-Cre infection, luciferase reporter, 44 h
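Cells (1,000/well) were plated 4 h before compound, then infected with HCVcc-Cre virus (~0.5 moi). After 44 h further culture, infection was read as luciferase luminescence following a 15 min substrate incubation at room temperature.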
HCMV inh = human cytomegalovirus inhibition; HFF cells, HCMV-luciferase reporter, 72 h; active compounds read low; activity change, negative = inhibition, % at 57.5 µM; 410,000 compounds, 4.5% hits; AID 1259415; in the data active = activity change below about -60%; inconclusive = no clear call, values can overlap the other calls; inactive = above about -39%
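HFF cells seeded 16 h at 37C, treated with compounds, infected with luciferase-reporter HCMV at MOI 1 PFU/cell; luciferase read at 72 h post infection, normalized to buffer-only and Salinomycin controls.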
Sm TGR block = S. mansoni TGR enzyme inhibition; Q962Y6; purified TGR, DTNB reduction, TNB absorbance 405 nm; Potency, µM (highest dose often 114 µM), actives largely listed as inhibitors; 360,000 compounds, 3% hits; AID 485364; also: nearly all actives have a fitted effect of over 60% in size
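First, TGR (20 nM dispensed) and NADPH were mixed with compound. Second, a 15 min room-temperature incubation followed. Third, further NADPH and then DTNB were added to start the reaction. Finally, TNB absorbance was monitored kinetically.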
FMDV inh = foot and mouth disease virus antiviral activity. 410,000 compounds, 1.2% hits. AID 1159524. FMDV antiviral cell-based qHTS. Potency, µM (titrated, usually from 57.9 µM), most hits filed as inhibitors; calls by dose curve; tested in HEK293T cells; also: read-out not given here; nearly all actives have a fitted effect of over 45% in size
Vaccinia mCherry = vaccinia inhibition (mCherry reporter); Vaccinia virus mCherry reporter infection, fluorescence; Potency, µM (titrated, usually from 36.5 µM), usual class: inhibitors; 310,000 compounds, 0.63% hits; calls by dose curve; tested in A549 cells; also: nearly all actives have a fitted effect of over 35% in size
Hits are given with their value; . = inactive; ? = inconclusive; / = no result shown; [ ] = another dose, or the depositor's remark. A selection: hits, their analogues and other compounds. The true share with any hit is near 9.3%. Unless noted, calls follow the shape of the dose curve; as a rule, active = well fitted curve in the direction sought with a large enough effect; inconclusive = small, poorly fitted or top-dose-only effect, or another doubt; inactive = no such curve, though single readings can be large; an effect the other way counts as inactive or inconclusive.

SMILES | VACV Venus inh | HCV inh | HCMV inh | Sm TGR block | FMDV inh | Vaccinia mCherry
COc1ccc(C(=O)NCS(=O)(=O)c2ccc(C)cc2)cc1 | / | . | . | 11µM | . | /
C[N+]1(CC(=O)NNc2c3ccccc3nc3ccccc23)CCOCC1 | / | / | -96.3 | . | / | /
COC(=O)c1ccc(C(c2c(N)n(Cc3ccccc3)c(=O)n(C)c2=O)N2CCOCC2)cc1 (centres undefined) | / | . | . | 22µM | . | /
CCOc1ccc(N2CC(C(=O)NCCc3ccc(S(N)(=O)=O)cc3)CC2=O)cc1 (centres undefined) | . | . | . | . | . | .
COc1ccc(-c2nc(CS(=O)CC(=O)NC3CCCC3)c(C)o2)cc1 (centres undefined) | . | . | . | ? | . | .
Cc1ccc(S(N)(=O)=O)cc1NC(=O)c1c(-c2c(Cl)cccc2Cl)noc1C | . | / | . | . | . | .
Cc1ccc(C(C)C)cc1OCC(=O)Nc1nnc(C2CC2)s1 | . | . | -84.0 | / | . | 2µM
CCNCc1cc(Br)c(OCC(=O)Nc2ccccc2)c(OC)c1 | / | 10µM | . | . | . | /
CCOC(=O)CCCc1ccc(/C(C)=N/NC(N)=S)cc1 | ? | ? | . | . | . | ?
CCc1ccc(C(=O)OCC(=O)Nc2c(C)n(C)n(-c3ccccc3)c2=O)cc1 | . | / | . | / | . | .
COc1cc(C(=O)Nc2ccc(C)cc2)c2ccccc2n1 | . | . | -60 | . | . | .
COc1ccc(/C=C/c2nccc3c2[nH]c2ccccc23)cc1 | . | / | / | / | / | .
COc1ccccc1NC(=O)c1cc(-c2ccc(OC)c(OC)c2)nc2ccccc12 | . | . | . | . | . | .
Cc1ccc(C(=O)c2oc3ccccc3c2NC(=O)c2cc(-c3cc(C)ccc3O)n[nH]2)cc1 | .[7.34 µM] | . | -63 | . | . | .[7.34 µM]
COc1ccc(OC)c(C2=NOC(C(=O)Nc3ccccc3SC)C2)c1 (centres undefined) | / | . | . | . | . | /
N#C/C(=N\Nc1cccc(Cl)c1)C(=O)c1ccccc1 | / | ? | -86.7 | . | . | /
CCOC(=O)/C(C(C)=O)=C1\OC(=O)c2ccccc21 | / | . | . | 20µM | . | /
CCN(CC)c1ccc(NC(=O)c2ccccc2)cc1S(=O)(=O)Nc1ccccc1OC | . | ? | . | . | . | .
Cc1csc(NC(=O)c2ccco2)n1 | . | . | -84 | . | . | .
CC(C)Sc1nc(N2CCOCC2)c2c3c(sc2n1)COC(C)(C)C3 | / | ? | . | . | . | /
COc1ccc(-c2cn[nH]c2-c2ccc(OCc3ccc(F)cc3)cc2O)cc1OC | . | ? | ? | . | 25µM | .
NC(=S)NN=Cc1nccc2c(N)cccc12 | ? | / | . | / | . | ?
CC(C)CCOP(=O)(c1ccc(N(C)C)cc1)C(O)c1ccc(C(C)C)cc1 (centres undefined) | / | . | . | . | . | /
Cc1ccccc1-c1nc(CS(=O)CC(=O)NCCc2ccc(Cl)cc2)c(C)o1 (centres undefined) | . | ? | . | 28.2µM | . | .
Cc1c(C)n(Cc2ccccc2)c2ncnc(NN)c12 | / | 11µM | -73 | . | ? | /
SMILES | VACV Venus inh | HCV inh | HCMV inh | Sm TGR block | FMDV inh | Vaccinia mCherry
CCc1noc(C)c1C(=O)NNC(=O)c1ccc(Br)cc1 | . | . | . | . | . | .
CCC(=O)N1CCc2cc(Br)cc(S(=O)(=O)NCCCN(C)Cc3ccccc3)c21 | . | . | -67.3 | . | . | .
CCC(=O)C1=C(c2ccccc2)N(C(=O)CC)n2c(nnc2C2CCCCC2)S1 | . | / | . | . | . | .
CCOc1cccc(C(=O)NC(=S)Nc2cccc(C)c2)c1 | . | . | -99 | ? | . | .
CN(C)c1ccc(/C=C/C(=O)c2ccccc2O)cc1 | / | . | . | . | . | /
COc1ccc(-c2cc(C(=O)Nc3ccc(C)c(N)c3)c3ccccc3n2)cc1 | . | 11µM | . | . | . | ?
CN(C)C(=O)CCc1ccc2c3c([nH]c2c1)[C@]1(C)[C@@H](C(=O)N2CCCCC2)C[C@H](CC(=O)NCCc2ccccn2)C(=O)N1CC3 | . | . | . | / | . | .
O=C(Cc1ccccc1)Nc1ccccc1C(=O)NCC1CCCO1 (centres undefined) | . | . | / | . | . | .
CCCCOc1ccc(C2C(C(=O)c3ccc(C)o3)=C(O)C(=O)N2Cc2ccco2)cc1 (centres undefined) | / | / | . | ? | / | /
Cc1oc(-c2ccc(Cl)cc2)nc1CS(=O)CC(=O)NCCCN1CCOCC1 (centres undefined) | / | . | . | . | . | /
O=C1CCN(Cc2ccccc2)C=C1c1ccc(Br)cc1 | . | 10µM | . | / | . | .

Screens from PubChem.
